biological target: APOBEC3G R374E/R376D (Homo sapiens, UniProt Q9HC16 Q9HC16:1-384, R374E,R376D); assay: FP; binding impaired by 46%; 5 mM MgCl2, 37 C; details: tags: Sf9, pAcG2T; label: internal fluorescein-dT; ssDNA; [15 (fluorescein-dT)]
Procedure: Apo3G-DNA binding were monitored by changes in steady state fluorescence depolarization (rotational anisotropy). Reaction mixtures (70 μl), containing an F-labeled DNA ([…]) in buffer (50 mM HEPES, pH 7.3, 1 mM DTT and 5 mM MgCl₂) and varying concentration of 0 to 500 nM Apo3G, were incubated at 37° C. The sequence of the ssDNA is: tta gat gag tgt aa(FdT) gtg ata tat gtg tat. Rotational anisotropy was measured as described previously (Chelico et al., 2006). The fraction of DNA bound to protein was determined as described previously (Bertram et al., 2004).

Chain of APOBEC3G R374E/R376D (Q9HC16 whole entry R374E/R376D, one chain of several): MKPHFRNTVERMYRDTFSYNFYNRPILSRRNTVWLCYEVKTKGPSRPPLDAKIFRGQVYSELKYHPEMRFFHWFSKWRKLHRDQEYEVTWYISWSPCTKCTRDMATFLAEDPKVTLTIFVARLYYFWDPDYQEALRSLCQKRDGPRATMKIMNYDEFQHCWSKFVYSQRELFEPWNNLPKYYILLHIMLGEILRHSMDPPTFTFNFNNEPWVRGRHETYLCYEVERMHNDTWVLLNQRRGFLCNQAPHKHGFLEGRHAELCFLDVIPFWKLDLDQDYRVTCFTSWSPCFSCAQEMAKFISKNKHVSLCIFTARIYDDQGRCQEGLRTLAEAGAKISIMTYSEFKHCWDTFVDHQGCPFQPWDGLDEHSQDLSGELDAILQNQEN

Row | Sequence | binding signal
1 | TTAGATGAGTGTAATGTGATATATGTGTAT | 54 % of wt
